The values below come from PubChem BioAssay (Tox21).

The structures appear in SMILES notation. Several values for one entry are separate records, joined by “and”; a condition that tells them apart may be missing. Equal entries are not always repeated. Results filed as inconclusive are left out. Entries that show only a call come without a potency. Some compounds were tested as several samples or in several runs, with calls that do not always agree. Activity calls are given as the source filed them. Unless noted, calls come from the whole dose curve; as a rule, active = well fitted curve in the direction sought with a large enough effect in the repeat runs; inconclusive = weak or mixed curves; inactive = no such curve, though single readings can be large; an effect the other way counts as inactive or inconclusive.

The first test in a line: qHTS assay to identify small molecule antagonists of the estrogen receptor alpha (ER-alpha) signaling pathway using the BG1 cell line in the presence of 0.1 nM 17-beta-estradiol - cell viability counter screen (AID 1259241). Note: nearly all actives have a fitted effect of over 40% in size. Note: potency is the fitted concentration of half-maximal effect. Conditions: VM7Luc4E2 (BG1) viability, CellTiter-Fluor protease, 22 h, 0.1 nM estradiol agonist added; series mostly up to 92.4 µM; activity change, negative = cytotoxicity: at the top concentration. An outline of the steps: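 VM7Luc4E2, 4,000 cells/well, phenol red-free medium + 10% charcoal-stripped FBS; 24 hr plating; cpd + 0.1 nM E2 final, 22 hr 37C/5% CO2; CellTiter-Fluor 30 min, fluorescence.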
Background: Quantitative high-throughput screening tests each substance at several concentrations.
For `O=C(O)CCl`, the Potency result was “inactive”.

As to `C=CCOC(Cn1ccnc1)c1ccc(Cl)cc1Cl` (configuration not stated), the “activity change, negative = cytotoxicity” value was -6.73% [at 42.5 µM] (inactive).

Consider `CC(=O)O`, for which the Potency result is “inactive”.

Turning to `CCC[N+]1(C)CCCC1`, the Potency result was “inactive”.

In the case of `CCCCCC[n+]1ccccc1`, the Potency result was “inactive”.

Regarding `CCCC[N+]1(C)CCCCC1`, the Potency entry was “inactive”.

Regarding `COCC(=O)N(c1c(C)cccc1C)C(C)C(=O)OC` (configuration not stated), the Potency entry was “inactive”.

Consider `Nc1ccccc1`, for which the Potency result is “inactive”.

Take `O=S(=O)(O)O`: the Potency result is “inactive”.

For the compound `C1CCC(NC2CCCCC2)CC1`, the Potency entry was “inactive”.

For the compound `CCCn1cc[n+](C)c1`, the Potency result was “inactive”.

On to `O=C(O)C(Cl)(Cl)Cl`, for which the Potency entry was “inactive”.

In the case of `COP(=O)(OC)C(O)C(Cl)(Cl)Cl` (configuration not stated), the Potency entry is “inactive”.

Turning to `CN(C)[C@@H]1C(=O)C(C(N)=O)=C(O)[C@@]2(O)C(=O)C3=C(O)c4c(O)cccc4[C@@](C)(O)[C@H]3[C@H](O)[C@@H]12`, the Potency entry is “inactive”.

`O=C(O)C(Cl)Cl`: the Potency result was “inactive”.

On to `CCOP(=S)(OCC)Oc1ccc2c(C)c(Cl)c(=O)oc2c1`, for which the Potency entry was “inactive”.

On to `CC[n+]1ccccc1`, for which the Potency result is “inactive”.

As for `COP(=O)(OC)OC=C(Cl)Cl`, the Potency result was “inactive”.

In the case of `CCCCn1cc[n+](C)c1C`, the Potency result was “inactive”.

Consider `CC(=O)[O][Hg][c]1ccccc1`, for which the Potency is 4.81 µM (active) and 9.69 µM (active) and 11.9 µM (active).

As to `CCCCCCCCCCn1cc[n+](C)c1`, the Potency result is “inactive”.

In the case of `O=C(O)COc1ccc(Cl)cc1Cl`, the Potency entry is “inactive”.

In the case of `CC[N+](CC)(CC)CC`, the Potency result was “inactive”.

Take `CCCCn1cc[n+](C)c1`: the Potency result is “inactive”.

On to `C[C@]12CCC(=O)C=C1CC[C@@H]1[C@@H]2CC[C@]2(C)C(=O)CC[C@@H]12`, for which the Potency result is “inactive”.

As to `Cc1cc(Cl)ccc1OCC(=O)O`, the Potency result was “inactive”.

Take `O=c1[nH]c(=O)n(Cl)c(=O)n1Cl`: the Potency entry was “inactive”.

Consider `CCn1cc[n+](C)c1C`, for which the Potency entry is “inactive”.

`O=P1(N(CCCl)CCCl)NCCCO1` (configuration not stated): the Potency entry is “inactive”.

As for `OCCOc1ccccc1`, the Potency result is “inactive”.

Consider `CCNc1nc(Cl)nc(NCC)n1`, for which the Potency result was “inactive”.

Turning to `CC(Cl)(Cl)C(=O)O`, the Potency result was “inactive”.

The next test can be described thus: qHTS assay to identify small molecule antagonists of the androgen receptor (AR) signaling pathway using the MDA cell line in the presence of 0.5 nM R1881 - cell viability counter screen (AID 1259242). Note: nearly all actives have a fitted effect of over 45% in size. Note: potency is the fitted concentration of half-maximal effect. Conditions: MDA-kb2 viability, CellTiter-Fluor protease fluorescence, 16 h; series mostly up to 92.4 µM; viability change, negative = cytotoxic: at the top concentration. An outline of the steps:
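R1881 at 0.5 nM final stimulated MDA-kb2 cells during 16 hr compound treatment at 37C. Cytotoxicity read: CellTiter-Fluor fluorescence after 30 min.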
For `O=C(O)CCl`, the Potency entry was “inactive”.

In the case of `C=CCOC(Cn1ccnc1)c1ccc(Cl)cc1Cl` (configuration not stated), the Potency entry is “inactive”.

With `CC(=O)O`, the Potency result is “inactive”.

On to `CCC[N+]1(C)CCCC1`, for which the Potency entry is “inactive”.

Consider `CCCCCC[n+]1ccccc1`, for which the Potency entry is “inactive”.

In the case of `CCCC[N+]1(C)CCCCC1`, the Potency result was “inactive”.

Regarding `COCC(=O)N(c1c(C)cccc1C)C(C)C(=O)OC` (configuration not stated), the Potency result was “inactive”.

Consider `Nc1ccccc1`, for which the Potency result was “inactive”.

As for `O=S(=O)(O)O`, the Potency entry was “inactive”.

Take `C1CCC(NC2CCCCC2)CC1`: the Potency result is “inactive”.

On to `CCCn1cc[n+](C)c1`, for which the Potency result was “inactive”.

As to `O=C(O)C(Cl)(Cl)Cl`, the Potency result is “inactive”.

As for `COP(=O)(OC)C(O)C(Cl)(Cl)Cl` (configuration not stated), the Potency result was “inactive”.

As to `CN(C)[C@@H]1C(=O)C(C(N)=O)=C(O)[C@@]2(O)C(=O)C3=C(O)c4c(O)cccc4[C@@](C)(O)[C@H]3[C@H](O)[C@@H]12`, the Potency entry is “inactive”.

As for `O=C(O)C(Cl)Cl`, the Potency entry was “inactive”.

For the compound `CCOP(=S)(OCC)Oc1ccc2c(C)c(Cl)c(=O)oc2c1`, the Potency result is “inactive”.

As for `CC[n+]1ccccc1`, the Potency entry is “inactive and 30.4 µM (active)”.

Turning to `COP(=O)(OC)OC=C(Cl)Cl`, the Potency entry was “inactive”.

With `CCCCn1cc[n+](C)c1C`, the Potency result was “inactive”.

For `CC(=O)[O][Hg][c]1ccccc1`, the Potency is 1.92 µM (active) and 6.11 µM (active) and 2.66 µM (active).

In the case of `CCCCCCCCCCn1cc[n+](C)c1`, the Potency entry is “inactive”.

As to `O=C(O)COc1ccc(Cl)cc1Cl`, the Potency result was “inactive”.

In the case of `CC[N+](CC)(CC)CC`, the Potency result was “inactive”.

Turning to `CCCCn1cc[n+](C)c1`, the Potency result was “inactive”.

In the case of `C[C@]12CCC(=O)C=C1CC[C@@H]1[C@@H]2CC[C@]2(C)C(=O)CC[C@@H]12`, the Potency result is “inactive”.

In the case of `Cc1cc(Cl)ccc1OCC(=O)O`, the Potency entry is “inactive”.

Regarding `O=c1[nH]c(=O)n(Cl)c(=O)n1Cl`, the Potency entry was “inactive”.

For the compound `CCn1cc[n+](C)c1C`, the Potency entry was “inactive”.

`O=P1(N(CCCl)CCCl)NCCCO1` (configuration not stated): the Potency result was “inactive”.

For `OCCOc1ccccc1`, the Potency result is “inactive”.

Take `CCNc1nc(Cl)nc(NCC)n1`: the Potency result was “inactive”.

As to `CC(Cl)(Cl)C(=O)O`, the Potency entry is “inactive”.

A further test can be described thus: qHTS assay to identify small molecule phospholipidosis (PLD) inducers (AID 1259344; active = well fitted curve in the direction sought with a large enough effect; an effect the other way counts as inactive or inconclusive). Particulars: HepG2 phospholipidosis, LipidTOX Red imaging, 24 h; series mostly up to 38.3 µM; PLD induction: at the top concentration. An outline of the steps:
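Phospholipidosis is scored by imaging LipidTOX-stained pits in HepG2 cells exposed to compound for 24 h at 37 C; pit counts and integrated intensities per well and per cell serve as outputs.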
Turning to `C=CCOC(Cn1ccnc1)c1ccc(Cl)cc1Cl` (configuration not stated), the “PLD induction” value was 1.56% (inactive).

Regarding `COCC(=O)N(c1c(C)cccc1C)C(C)C(=O)OC` (configuration not stated), the “PLD induction” value was 0.0131% (inactive).

`Nc1ccccc1`: the “PLD induction” value is -7.89% (inactive).

As to `C1CCC(NC2CCCCC2)CC1`, the “PLD induction” value was 0.304% (inactive).

Take `O=C(O)C(Cl)(Cl)Cl`: the “PLD induction” value is -0.546% (inactive).

Regarding `COP(=O)(OC)C(O)C(Cl)(Cl)Cl` (configuration not stated), the “PLD induction” value is 0.719% (inactive).

Turning to `CN(C)[C@@H]1C(=O)C(C(N)=O)=C(O)[C@@]2(O)C(=O)C3=C(O)c4c(O)cccc4[C@@](C)(O)[C@H]3[C@H](O)[C@@H]12`, the compound was classed as inactive.

As for `O=C(O)C(Cl)Cl`, the compound was classed as inactive.

For `CCOP(=S)(OCC)Oc1ccc2c(C)c(Cl)c(=O)oc2c1`, the “PLD induction” value is 5.18% (inactive).

Turning to `COP(=O)(OC)OC=C(Cl)Cl`, the “PLD induction” value is 8.74% (inactive).

As for `CC(=O)[O][Hg][c]1ccccc1`, the “PLD induction” value was -1.14% (inactive).

For `CC[N+](CC)(CC)CC`, the “PLD induction” value was 1.49% (inactive).

Consider `O=c1[nH]c(=O)n(Cl)c(=O)n1Cl`, for which the “PLD induction” value is -1.82% (inactive).

For `O=P1(N(CCCl)CCCl)NCCCO1` (configuration not stated), the “PLD induction” value is -0.221% (inactive).

Turning to `OCCOc1ccccc1`, the compound was called inactive.

Consider `CCNc1nc(Cl)nc(NCC)n1`, for which the “PLD induction” value was -0.0636% (inactive).

The next test in a line: qHTS assay to identify small molecule HDAC inhibitors (AID 1259364). For activity change, negative = inhibition: top concentration of the series differs between compounds. Note: potency is the fitted concentration of half-maximal effect.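 Note: wild-type HCT-116 cells with endogenous class I/II HDAC activity; nearly all actives have a fitted effect of over 45% in size.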 Conditions: HCT-116 HDAC-Glo I/II luminescence, 2 h; series mostly up to 92.4 µM; activity change, negative = inhibition: at the top concentration. An outline of the steps:
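Relative class I and II HDAC activity is taken from the luminogenic signal in HCT-116 cells, with compound exposure 2 hr and reagent development 30 min at room temperature.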
In the case of `O=C(O)CCl`, the Potency result is “inactive”.

As for `C=CCOC(Cn1ccnc1)c1ccc(Cl)cc1Cl` (configuration not stated), the Potency result is “inactive”.

For `CC(=O)O`, the Potency result is “inactive”.

As for `CCC[N+]1(C)CCCC1`, the Potency result was “inactive”.

Regarding `CCCCCC[n+]1ccccc1`, the Potency result was “inactive”.

Take `CCCC[N+]1(C)CCCCC1`: the Potency result was “inactive”.

As for `COCC(=O)N(c1c(C)cccc1C)C(C)C(=O)OC` (configuration not stated), the Potency result is “inactive”.

On to `Nc1ccccc1`, for which the Potency result was “inactive”.

For the compound `O=S(=O)(O)O`, the Potency result was “inactive”.

In the case of `C1CCC(NC2CCCCC2)CC1`, the Potency entry was “inactive”.

Turning to `CCCn1cc[n+](C)c1`, the Potency entry was “inactive”.

Take `O=C(O)C(Cl)(Cl)Cl`: the Potency result was “inactive”.

As for `COP(=O)(OC)C(O)C(Cl)(Cl)Cl` (configuration not stated), the Potency entry was “inactive”.

As to `CN(C)[C@@H]1C(=O)C(C(N)=O)=C(O)[C@@]2(O)C(=O)C3=C(O)c4c(O)cccc4[C@@](C)(O)[C@H]3[C@H](O)[C@@H]12`, the Potency entry is “inactive”.

Take `O=C(O)C(Cl)Cl`: the Potency result was “inactive”.

As for `CCOP(=S)(OCC)Oc1ccc2c(C)c(Cl)c(=O)oc2c1`, the Potency result is “inactive and 11.9 µM (active)”.

With `CC[n+]1ccccc1`, the Potency entry was “inactive”.

In the case of `COP(=O)(OC)OC=C(Cl)Cl`, the Potency entry is “inactive”.

Take `CCCCn1cc[n+](C)c1C`: the Potency entry is “inactive”.

For the compound `CC(=O)[O][Hg][c]1ccccc1`, the Potency is 21.5 µM (active) and 8.63 µM (active) and 13.3 µM (active).

Consider `CCCCCCCCCCn1cc[n+](C)c1`, for which the Potency entry was “inactive”.

Take `O=C(O)COc1ccc(Cl)cc1Cl`: the Potency result was “inactive”.

With `CC[N+](CC)(CC)CC`, the Potency entry was “inactive”.

For the compound `CCCCn1cc[n+](C)c1`, the Potency result is “inactive”.

For `C[C@]12CCC(=O)C=C1CC[C@@H]1[C@@H]2CC[C@]2(C)C(=O)CC[C@@H]12`, the Potency result is “inactive”.

For `Cc1cc(Cl)ccc1OCC(=O)O`, the Potency entry was “inactive”.

Regarding `O=c1[nH]c(=O)n(Cl)c(=O)n1Cl`, the Potency entry was “inactive”.

In the case of `CCn1cc[n+](C)c1C`, the Potency result was “inactive”.

For `O=P1(N(CCCl)CCCl)NCCCO1` (configuration not stated), the Potency entry was “inactive”.

As to `OCCOc1ccccc1`, the Potency result is “inactive”.

Take `CCNc1nc(Cl)nc(NCC)n1`: the Potency entry was “inactive”.

Regarding `CC(Cl)(Cl)C(=O)O`, the Potency entry is “inactive”.
